# Assay outcomes as filed in PubChem.
# Rows were chosen to be rich in hits. Some 4.1% of all compounds tested hit in one or more screens of this group.
# TROY NFkB inh = inhibitors of TROY-dependent NF-kB signaling. Q293 LMP1-TROYcd NF-kB luciferase reporter, 4 h. inhibition, % at 10 µM. 360,000 tested, 0.98% active;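 active means compounds whose plate-normalised and pattern-corrected inhibition of the luciferase reporter signal at the single screening dose is 50% or more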
# MITF TRPM1 inh = inhibitors of MITF-driven TRPM1 promoter in melanoma cells. SK-MEL-5 TRPM1 promoter luciferase, 24 h. inhibition, % at 12.5 µM. 330,000 tested, 0.83% active;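 active means mean inhibition across replicates of 60% or more, whatever share of single replicates reaches that level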
# TWEAK Fn14 block = TWEAK-Fn14 signaling inhibition. TWEAK-stimulated Fn14 reporter cells, luciferase luminescence, 8 h. inhibition, % at 10 µM. 360,000 tested, 2% active. AID 1159606; in the data active means inhibition above about 50%
# Shn3 3UTR inh = Schnurri-3 reporter inhibition in Clone20 osteoblasts; Clone20 osteoblast Shn3 3'UTR firefly luciferase, 24 h; inhibition, % at 12.5 µM; 360,000 tested, 0.52% active; AID 588674;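 active means mean inhibition of at least 75% with every replicate also reaching 75%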;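 further: 0% = median of neutral control wells and 100% = pilot-screen positive control compound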
# EBV LMP1 NFkB = Epstein-Barr LMP1 NF-kappaB reporter inhibition; LMP1-induced NF-kappaB luciferase reporter cells, luminescence; inhibition, % at 12.5 µM; 350,000 tested, 0.69% active; AID 504558; in the data active means inhibition above about 41%;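 further: 0% = neutral control wells and 100% = reference inhibitor control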
# Peg3 prom inh = reduces Peg3 promoter-driven luciferase expression in HeLa. HeLa PEG-Prom luciferase reporter, luminescence, overnight. inhibition, % at 20 µM. 360,000 tested, 1.7% active;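 active means inhibition of at least 50% at 20 µM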
# Active calls of the source: *; . = no result shown.
SMILES,TROY NFkB inh,MITF TRPM1 inh,TWEAK Fn14 block,Shn3 3UTR inh,EBV LMP1 NFkB,Peg3 prom inh
O=C(N/N=C/c1ccncc1)c1ccccn1,-15,-102,-13,-52,.,-85
Cc1ccnc(SCC(=O)c2cccc([N+](=O)[O-])c2)n1,-18,-13,-8,-11,-6,-9
O=C(Nc1ccccc1)/C(=C/c1ccc(F)cc1)NC(=O)c1ccco1,17,8,2,-15,10,3
COc1ccccc1CCN1CCCC(CN(C)C(=O)c2ccoc2)C1 (stereo not drawn),-2,2,-10,8,-3,-5
S=C(NCCCc1cnc[nH]1)NCCCN(Cc1ccccc1)c1ccc(Br)cn1,4,.,-28,-3,.,46
CC(C)C[C@H]1CNC(=S)N1C[C@H]1CCCN1C[C@H](Cc1ccc(O)cc1)N1C[C@H](Cc2ccccc2)N(CCc2ccccc2)C1=S,13,.,21,10,.,9
c1ccc2nc(-c3ccc(N4CCOCC4)cc3)ccc2c1,53*,54,90*,55,66*,32
O=C(Nc1cc(Cl)ccc1Oc1ccccc1)c1cnccn1,.,1,88*,-17,8,6
CN1CN=C(NS(=O)(=O)c2ccc([N+](=O)[O-])cc2)NC1,2,9,55*,-5,2,-6
CCC(C)NC(=O)CCc1c(C)nc2c(c(C)nn2-c2ccccc2)c1C (stereo not drawn),18,5,13,24,6,16
Cc1ccc2nc(-c3ccncc3)cc(C(=O)NCc3ccccc3F)c2c1,-40,1,-1,-2,-5,3
Cc1ccc(-c2nc(=S)c3c(n2CCN2CCOCC2)CC(C)(C)OC3)cc1,52*,-2,21,-1,-2,-10
CC(Sc1n[nH]c(=O)n1Cc1ccccc1)C(=O)NCC1CCCO1 (stereo not drawn),3,-4,13,1,-1,2
COc1ccc2nc(NC(=O)c3ccoc3C)sc2c1,-6,-27,59*,-33,-10,-138
CCCSc1nc(C)c(-c2csc(C(C#N)=C3CCCC3)n2)cc1C#N,-10,31,64*,0,5,3
CC(C)(C)c1ccc(C(=O)N2CCCCCC2=O)cc1,32,81*,45,.,39,35
O=C1c2ccccc2C(Nc2ccc3c(c2)OCCO3)N1Cc1ccc2c(c1)OCO2 (stereo not drawn),63*,.,74*,15,14,2
Cc1ccc(C(=O)N/N=C\c2cccc(OC(=O)c3cccc(F)c3)c2)cn1,-21,-38,23,-32,-6,-79
COc1ccc(CCN2C(=O)CCC2(C)c2nnnn2Cc2ccccc2)cc1OC (stereo not drawn),-19,.,18,.,.,.
COc1ccc(NC(=O)CSc2nnc3ccc(-c4ccccn4)nn23)cc1OC,5,5,-24,5,7,-6
COc1ccc(C=NNC(=S)Nc2ccc(F)cc2)cc1OC,78*,14,46,8,19,7
CC1Cc2ccccc2N1c1ncnc(N)c1[N+](=O)[O-] (stereo not drawn),68*,34,93*,16,76*,17
CCCCC(CC)CN1CN(CC(CC)CCCC)CC(C)(N)C1 (stereo not drawn),-15,22,2,-10,-3,103*
O=C(c1cc(Cl)ccc1O)N1CCN(S(=O)(=O)c2cccs2)CC1,3,1,-16,2,4,-3
C[C@H](CO)N1C[C@H](C)[C@H](CN(C)S(=O)(=O)c2ccc(F)cc2)OCc2cnnn2CCCC1=O,7,.,102*,-10,2,2
Cc1ccccc1Cn1c(O)c(N=NC(=S)Nc2ccccc2F)c2ccccc21,-16,13,-8,25,44*,22
CCN(CC)c1nc(Nc2ccccc2)nc(Oc2ccc(C(=O)OC)cc2)n1,22,7,27,32,6,30
O=S(=O)(c1cccc(NC(=S)N2CCN(c3ccccc3F)CC2)c1)C(F)F,14,1,51*,12,-3,6
